Measured values from PubChem BioAssay (Tox21).
Where “and” joins values, the source holds several entries; their conditions need not be identical. Identical values can stand only once. Results filed as inconclusive are left out. Entries that show only a call come without a potency. Where a structure was tested more than once in an assay, its records may differ in their call. Calls of active or inactive are those of the source. Calls follow the shape of the dose curve; as a rule, active = well fitted curve in the direction sought with a large enough effect in the repeat runs; inconclusive = weak or mixed curves; inactive = no such curve, though single readings can be large; an effect the other way counts as inactive or inconclusive.

How the values were obtained:
[1] = Human pregnane X receptor (PXR) small molecule agonists, qHTS cell viability counter screen (AID 1346977); also: nearly all actives have a fitted effect of over 50% in size; also: potency is read from the fitted curve at half-maximal effect
Procedure, shortened: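 Same-well viability read: CellTiter-Fluor added after 23 hr compound exposure, fluorescence measured 1 hr later. Cells were PXR-Luc HepG2 seeded at 2,000/well in 5% charcoal-stripped FBS medium, rested 5 hr before dosing at 37 C.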

[2] = Caspase-3/7 induction in HepG2 cells by small molecules, qHTS assay (AID 1346978); also: nearly all actives have a fitted effect of over 15% in size; also: potency is read from the fitted curve at half-maximal effect
Procedure, shortened: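 Caspase-3/7 induction was measured by Caspase-Glo 3/7 luminescence (30 min, room temperature) after a 17 hr compound exposure of wild-type HepG2 cells seeded at 2,000 per well and pre-incubated 5 hr.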

[3] = Caspase-3/7 induction in CHO-K1 cells by small molecules, qHTS cell viability counter screen (AID 1346979); also: nearly all actives have a fitted effect of over 35% in size; also: potency is read from the fitted curve at half-maximal effect
Procedure, shortened: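 Cytotoxicity counter screen: CellTiter-Fluor added to compound-treated wild-type CHO-K1 cells at 16 h (37C, 5% CO2), fluorescence measured 1 h later; same wells as caspase-3/7 measurement.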

[4] = Caspase-3/7 induction in CHO-K1 cells by small molecules, qHTS assay (AID 1346980); also: nearly all actives have a fitted effect of over 15% in size
Procedure, shortened: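 Luminescent Caspase-Glo 3/7 read (30min, room temperature) quantified apoptosis induction. Cells were wild-type CHO-K1, treated with compound for 17hr at 37 C and 5% CO2.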

[5] = Caspase-3/7 induction in HepG2 cells by small molecules, qHTS cell viability counter screen (AID 1346981); also: nearly all actives have a fitted effect of over 30% in size; also: potency is read from the fitted curve at half-maximal effect
Procedure, shortened: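 The parent HepG2 line is plated at 2,000 cells per well and rested 5 hr before compound pinning from DMSO stocks. Following a 16-hr treatment at 37 C, a fluorogenic live-cell substrate (CellTiter-Fluor) reports viability after 1 hr.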

[6] = target: Cytochrome P450 2D6 (Homo sapiens) (UniProt P10635); test: Cytochrome P450 Family 2 Subfamily D Member 6 (CYP2D6) small molecule antagonists: luciferase reporter qHTS assay (AID 1671196); also: nearly all actives have a fitted effect of over 50% in size; also: potency is read from the fitted curve at half-maximal effect; as to activity change, negative = inhibition: series mostly up to about 120 µM
Procedure, shortened: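 Quantitative HTS of Tox21 chemicals against CYP2D6 using a luminescent proluciferin substrate. After NADPH addition, 1 h room-temperature reaction; luminescence recorded 20 min post detection reagent.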

[7] = target: Cytochrome P450 2C19 (Homo sapiens) (UniProt P33261); test: Cytochrome P450 Family 2 Subfamily C Member 19 (CYP2C19) small molecule antagonists: luciferase reporter qHTS assay (AID 1671197); also: nearly all actives have a fitted effect of over 65% in size; also: potency is read from the fitted curve at half-maximal effect; as to activity change, negative = inhibition: series mostly up to about 120 µM
Procedure, shortened: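 Relative luminescence units recorded 20 min after the detection reagent stopped a 1 h, 37C CYP2C19 reaction on proluciferin substrate, which was started by NADPH regeneration following 10 min room-temperature compound preincubation; ketoconazole positive control.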

[8] = target: Cytochrome P450 2C9 (Homo sapiens) (UniProt P11712); test: Cytochrome P450 Family 2 Subfamily C Member 9 (CYP2C9) small molecule antagonists: luciferase reporter qHTS assay (AID 1671198); also: nearly all actives have a fitted effect of over 50% in size; also: potency is read from the fitted curve at half-maximal effect; as to activity change, negative = inhibition: series mostly up to about 120 µM
Procedure, shortened: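 Enzyme-substrate mix preincubated with compound 10 min at room temperature; reaction started with NADPH regeneration solution, 1 h 37C. Luminescent luciferin product read after 20 min detection reagent.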

[9] = target: Cytochrome P450 1A2 (Homo sapiens) (UniProt P05177); test: Cytochrome P450 Family 1 Subfamily A Member 2 (CYP1A2) small molecule antagonists: luciferase reporter qHTS assay (AID 1671199); also: nearly all actives have a fitted effect of over 50% in size; also: potency is read from the fitted curve at half-maximal effect; as to activity change, negative = inhibition: series mostly up to about 120 µM
Procedure, shortened: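 Quantitative high-throughput format using the P450-Glo CYP1A2 system. Reaction initiated by NADPH regeneration solution, 1 h at room temperature, then stopped with detection reagent; luminescence measured 20 min later.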

[10] = target: Voltage-gated inwardly rectifying potassium channel KCNH2 (Homo sapiens) (UniProt Q12809); test: Human Ether-a-go-go-Related Gene (hERG) channel small molecule antagonists: fluorescence cell-based qHTS assay (AID 1671200); also: nearly all actives have a fitted effect of over 50% in size; also: potency is read from the fitted curve at half-maximal effect; as to activity change, negative = inhibition: series mostly up to about 77 µM
Procedure, shortened: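 Thallium flux as potassium surrogate: FluxOR II dye loaded 1 h at room temperature into hERG-expressing U2OS cells, then stimulus buffer added after 10 min. Kinetic 480 nm excitation/540 nm emission read, 2 min.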

[11] = target: Cytochrome P450 3A4 (Homo sapiens) (UniProt P08684); test: Cytochrome P450 Family 3 Subfamily A Member 4 (CYP3A4) small molecule antagonists: luciferase reporter qHTS assay (AID 1671201); also: nearly all actives have a fitted effect of over 50% in size; also: potency is read from the fitted curve at half-maximal effect; as to activity change, negative = inhibition: series mostly up to about 120 µM
Procedure, shortened: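 Recombinant human CYP3A4 converts a proluciferin substrate to luciferin over 1 h at room temperature after NADPH regeneration solution is added (compound preincubated 10 min); detection reagent stops reaction, luminescence read 20 min later as relative units.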

[12] = target: Nuclear receptor subfamily 1 group I member 2 (Homo sapiens) (UniProt O75469); test: Human pregnane X receptor (PXR) small molecule agonists, qHTS assay (AID 1346982); also: nearly all actives have a fitted effect of over 35% in size; also: potency is read from the fitted curve at half-maximal effect
Procedure, shortened: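 After plating in 5% charcoal-stripped FBS and a 5 hr rest, PXR-Luc HepG2 cells received compounds in DMSO. Following 24 hr at 37 C, ONE-Glo was added and light output read.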

[13] = target: Nuclear receptor subfamily 1 group I member 2 (Rattus norvegicus) (UniProt Q9R1A7); test: Rat pregnane X receptor (rPXR) activation by small molecules, qHTS assay (AID 1346983); conditions: rPXR luciferase reporter cells, One-Glo luminescence, 24 h; stronger effect = higher value; also: nearly all actives have a fitted effect of over 20% in size
Procedure, shortened: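 Luminescent readout (One-Glo luciferase, 30 min room temperature) followed 24 hr compound treatment at 37 C of rPXR cells plated 2,000 per well and preincubated 5hr; qHTS format with compounds delivered in DMSO.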

[14] = target: Nuclear receptor subfamily 1 group I member 2 (Homo sapiens) (UniProt O75469); test: CYP3A4 induction through human pregnane X receptor (PXR) by small molecules, qHTS assay (AID 1346984); also: nearly all actives have a fitted effect of over 40% in size
Procedure, shortened: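 Human PXR activation is tracked via CYP3A4 promoter-luciferase in DPX-2 (HepG2) cells. Compounds treat cells for 24hr at 37C, and luminescence is read after One-Glo.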

Cytochrome P450 1A2 (Homo sapiens), sequence (P05177 whole entry, looked up): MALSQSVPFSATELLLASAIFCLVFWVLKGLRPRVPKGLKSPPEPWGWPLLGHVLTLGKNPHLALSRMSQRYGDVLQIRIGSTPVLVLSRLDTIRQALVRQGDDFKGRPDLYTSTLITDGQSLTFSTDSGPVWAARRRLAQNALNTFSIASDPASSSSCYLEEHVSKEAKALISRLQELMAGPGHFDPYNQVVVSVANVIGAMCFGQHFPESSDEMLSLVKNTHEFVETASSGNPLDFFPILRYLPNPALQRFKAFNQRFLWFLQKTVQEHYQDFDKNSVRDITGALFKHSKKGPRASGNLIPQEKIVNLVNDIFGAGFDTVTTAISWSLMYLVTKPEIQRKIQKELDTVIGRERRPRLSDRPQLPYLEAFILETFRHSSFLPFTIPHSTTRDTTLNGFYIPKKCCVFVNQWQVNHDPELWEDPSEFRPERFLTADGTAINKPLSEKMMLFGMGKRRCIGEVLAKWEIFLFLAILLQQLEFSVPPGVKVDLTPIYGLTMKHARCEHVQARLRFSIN
Cytochrome P450 2D6 (Homo sapiens), sequence (P10635 whole entry, looked up): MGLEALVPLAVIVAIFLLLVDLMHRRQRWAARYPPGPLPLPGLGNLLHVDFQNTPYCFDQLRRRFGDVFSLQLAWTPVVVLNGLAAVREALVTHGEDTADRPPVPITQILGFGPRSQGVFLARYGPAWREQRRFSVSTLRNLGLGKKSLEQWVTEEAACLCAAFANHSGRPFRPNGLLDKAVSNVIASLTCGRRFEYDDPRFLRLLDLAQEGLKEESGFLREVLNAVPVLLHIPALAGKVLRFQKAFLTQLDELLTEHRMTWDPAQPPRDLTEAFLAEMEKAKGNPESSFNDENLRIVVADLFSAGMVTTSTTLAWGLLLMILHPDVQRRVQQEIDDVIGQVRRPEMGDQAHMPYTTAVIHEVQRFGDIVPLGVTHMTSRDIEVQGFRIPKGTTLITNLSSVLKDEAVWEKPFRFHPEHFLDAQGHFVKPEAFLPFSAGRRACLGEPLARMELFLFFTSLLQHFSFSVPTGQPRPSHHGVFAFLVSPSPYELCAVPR
Cytochrome P450 3A4 (Homo sapiens), sequence (P08684 whole entry, looked up): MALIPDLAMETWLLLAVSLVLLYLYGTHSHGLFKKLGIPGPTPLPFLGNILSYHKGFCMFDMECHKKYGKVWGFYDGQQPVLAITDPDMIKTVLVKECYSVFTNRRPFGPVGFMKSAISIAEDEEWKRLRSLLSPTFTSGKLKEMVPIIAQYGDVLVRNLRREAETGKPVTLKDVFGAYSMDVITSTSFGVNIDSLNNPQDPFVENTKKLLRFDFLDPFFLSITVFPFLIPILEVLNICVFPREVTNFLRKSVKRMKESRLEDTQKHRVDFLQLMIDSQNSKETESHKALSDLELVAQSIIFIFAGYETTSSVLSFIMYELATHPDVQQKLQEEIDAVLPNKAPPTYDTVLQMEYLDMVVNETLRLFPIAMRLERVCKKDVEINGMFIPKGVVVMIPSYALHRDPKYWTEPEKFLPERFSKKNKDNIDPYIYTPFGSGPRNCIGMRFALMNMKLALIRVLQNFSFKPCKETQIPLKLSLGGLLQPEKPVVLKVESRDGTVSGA
Nuclear receptor subfamily 1 group I member 2 (Homo sapiens), sequence (O75469 whole entry, looked up): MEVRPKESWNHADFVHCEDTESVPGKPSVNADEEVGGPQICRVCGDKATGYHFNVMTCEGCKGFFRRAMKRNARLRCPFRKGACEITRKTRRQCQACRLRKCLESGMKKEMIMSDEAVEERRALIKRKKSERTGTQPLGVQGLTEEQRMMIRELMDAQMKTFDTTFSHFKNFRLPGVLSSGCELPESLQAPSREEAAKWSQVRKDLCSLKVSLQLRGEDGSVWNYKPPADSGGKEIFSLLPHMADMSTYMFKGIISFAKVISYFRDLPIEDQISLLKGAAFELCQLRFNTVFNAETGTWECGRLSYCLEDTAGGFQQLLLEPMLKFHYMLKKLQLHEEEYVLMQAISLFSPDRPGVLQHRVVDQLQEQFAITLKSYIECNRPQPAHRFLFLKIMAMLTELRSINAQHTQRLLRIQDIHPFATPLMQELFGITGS
Voltage-gated inwardly rectifying potassium channel KCNH2 (Homo sapiens), sequence (Q12809 whole entry, looked up): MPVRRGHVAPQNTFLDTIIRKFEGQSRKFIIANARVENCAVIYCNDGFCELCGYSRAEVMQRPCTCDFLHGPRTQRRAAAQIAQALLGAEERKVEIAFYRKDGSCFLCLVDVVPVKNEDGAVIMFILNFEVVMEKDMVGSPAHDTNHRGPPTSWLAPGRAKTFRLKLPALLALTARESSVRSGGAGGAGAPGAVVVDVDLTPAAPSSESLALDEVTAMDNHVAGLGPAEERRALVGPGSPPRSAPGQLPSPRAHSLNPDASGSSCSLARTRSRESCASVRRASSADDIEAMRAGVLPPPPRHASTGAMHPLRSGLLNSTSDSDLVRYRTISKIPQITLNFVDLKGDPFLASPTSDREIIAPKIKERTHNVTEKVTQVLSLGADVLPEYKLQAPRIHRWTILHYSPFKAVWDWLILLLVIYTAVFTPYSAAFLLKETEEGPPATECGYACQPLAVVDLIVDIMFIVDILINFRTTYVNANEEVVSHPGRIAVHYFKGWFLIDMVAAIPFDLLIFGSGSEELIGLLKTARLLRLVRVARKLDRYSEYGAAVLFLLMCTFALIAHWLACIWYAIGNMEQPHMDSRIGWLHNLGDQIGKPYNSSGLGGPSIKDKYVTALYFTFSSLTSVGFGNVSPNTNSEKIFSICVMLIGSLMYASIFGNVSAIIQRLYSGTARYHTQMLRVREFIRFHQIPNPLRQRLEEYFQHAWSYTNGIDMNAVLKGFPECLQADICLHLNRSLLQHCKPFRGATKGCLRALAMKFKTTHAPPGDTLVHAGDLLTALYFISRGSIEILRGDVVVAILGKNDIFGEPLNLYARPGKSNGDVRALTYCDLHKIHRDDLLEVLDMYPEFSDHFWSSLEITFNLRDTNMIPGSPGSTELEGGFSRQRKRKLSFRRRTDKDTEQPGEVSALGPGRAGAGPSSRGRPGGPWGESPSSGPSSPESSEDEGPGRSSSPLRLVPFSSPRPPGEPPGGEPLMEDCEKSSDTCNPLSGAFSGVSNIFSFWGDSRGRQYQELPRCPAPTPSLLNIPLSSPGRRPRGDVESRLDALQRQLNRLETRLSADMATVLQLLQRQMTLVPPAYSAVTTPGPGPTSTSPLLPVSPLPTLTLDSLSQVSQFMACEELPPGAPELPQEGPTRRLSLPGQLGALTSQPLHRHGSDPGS
Cytochrome P450 2C19 (Homo sapiens), sequence (P33261 whole entry, looked up): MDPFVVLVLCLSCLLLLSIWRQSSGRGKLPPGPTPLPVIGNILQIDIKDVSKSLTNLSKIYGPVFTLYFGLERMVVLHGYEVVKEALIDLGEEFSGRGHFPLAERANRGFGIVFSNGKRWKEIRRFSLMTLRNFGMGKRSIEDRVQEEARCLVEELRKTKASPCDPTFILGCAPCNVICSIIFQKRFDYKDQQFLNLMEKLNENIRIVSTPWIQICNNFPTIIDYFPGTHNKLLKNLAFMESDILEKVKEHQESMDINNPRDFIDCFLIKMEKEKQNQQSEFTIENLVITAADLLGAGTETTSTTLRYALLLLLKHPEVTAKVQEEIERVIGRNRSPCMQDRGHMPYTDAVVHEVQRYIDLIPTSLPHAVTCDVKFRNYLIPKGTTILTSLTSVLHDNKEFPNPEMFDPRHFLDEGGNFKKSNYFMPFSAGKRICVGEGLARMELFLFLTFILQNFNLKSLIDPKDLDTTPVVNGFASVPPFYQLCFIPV
Nuclear receptor subfamily 1 group I member 2 (Rattus norvegicus), sequence (Q9R1A7 whole entry, looked up): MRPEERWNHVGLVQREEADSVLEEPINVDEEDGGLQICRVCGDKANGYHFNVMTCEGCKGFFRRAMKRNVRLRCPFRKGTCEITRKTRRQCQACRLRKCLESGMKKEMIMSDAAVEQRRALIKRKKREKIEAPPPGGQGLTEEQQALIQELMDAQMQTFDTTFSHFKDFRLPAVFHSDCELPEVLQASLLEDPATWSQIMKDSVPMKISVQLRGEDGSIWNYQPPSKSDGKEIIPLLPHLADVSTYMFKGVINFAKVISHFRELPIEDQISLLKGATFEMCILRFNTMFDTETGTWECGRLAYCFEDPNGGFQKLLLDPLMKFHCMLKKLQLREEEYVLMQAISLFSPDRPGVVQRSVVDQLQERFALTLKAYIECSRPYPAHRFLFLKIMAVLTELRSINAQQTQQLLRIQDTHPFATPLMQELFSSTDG
Cytochrome P450 2C9 (Homo sapiens), sequence (P11712 whole entry, looked up): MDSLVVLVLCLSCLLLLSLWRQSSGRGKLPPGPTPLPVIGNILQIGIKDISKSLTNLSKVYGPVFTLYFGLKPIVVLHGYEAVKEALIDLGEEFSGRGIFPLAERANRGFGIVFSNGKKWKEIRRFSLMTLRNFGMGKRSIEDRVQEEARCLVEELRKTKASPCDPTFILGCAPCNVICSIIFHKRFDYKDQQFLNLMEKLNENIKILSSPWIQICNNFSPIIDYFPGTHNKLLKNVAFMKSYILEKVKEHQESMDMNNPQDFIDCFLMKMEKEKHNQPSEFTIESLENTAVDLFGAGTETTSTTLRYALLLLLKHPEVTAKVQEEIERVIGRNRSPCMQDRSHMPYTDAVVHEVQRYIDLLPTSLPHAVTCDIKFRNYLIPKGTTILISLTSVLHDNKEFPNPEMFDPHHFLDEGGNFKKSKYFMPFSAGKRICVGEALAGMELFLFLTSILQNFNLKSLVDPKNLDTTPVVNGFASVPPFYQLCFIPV

Compound	Potency [1]	Potency [2]	Potency [3]	Potency [4]	Potency [5]	Potency [6]	Potency [7]	Potency [8]	Potency [9]	Potency [10]	Potency [11]	Potency [12]	activity change, negative = inhibition [8]	activity change, negative = inhibition [11]	max activation [13]	Potency [14]
C=C(C)CC(C)(C)C	inactive	inactive	inactive	inactive	inactive	inactive	inactive	inactive	inactive	inactive	inactive					
Cc1cc(C)cc(O)c1	6.31 µM (active) and inactive	12.2 µM (active) and inactive	1.73 µM (active) and inactive	inactive		inactive	40 µM (active) and 73.1 µM (active)	inactive		inactive	inactive	inactive				
NC(=O)NC(N)=O	inactive	inactive	inactive	inactive	inactive	inactive	inactive	inactive	inactive	inactive	inactive					
Clc1cccc(Cl)c1NC1=NCCN1	inactive	inactive	inactive	inactive	inactive					inactive						
CCn1cc(C(=O)O)c(=O)c2cc3c(cc21)OCO3	inactive	inactive	inactive	inactive	inactive	inactive				inactive			4.54% [at 23.6 µM] (inactive)	-0.272% [at 23.6 µM] (inactive)		
CN1Cc2c(N)cccc2C(c2ccccc2)C1 (centres undefined)	inactive	inactive	inactive		inactive	5.03 µM (active) and 12.3 µM (active)	inactive	inactive	inactive	inactive	inactive	inactive			-2.53% (inactive)	inactive
COCN(COC)c1nc(N(COC)COC)nc(N(COC)COC)n1	inactive	inactive	inactive	inactive		inactive			inactive	inactive	inactive	54.5 µM (active)				
N[C@@H](Cc1cc(I)c(Oc2ccc(O)c(I)c2)c(I)c1)C(=O)O	inactive	inactive	inactive		inactive	inactive				inactive		inactive and 63.7 µM (active)			-2.4% (inactive)	
COc1ccc([C@@H]2CC(=O)c3c(O)cc(O[C@@H]4O[C@H](CO[C@@H]5O[C@@H](C)[C@H](O)[C@@H](O)[C@H]5O)[C@@H](O)[C@H](O)[C@H]4O)cc3O2)cc1OC	inactive	inactive	inactive	inactive	inactive	inactive	inactive		inactive	inactive	inactive and 21.7 µM (active)					
CC(C)(C)NC[C@H](O)COc1nsnc1N1CCOCC1	inactive	inactive	inactive	inactive	inactive			inactive		inactive						
O=C(NCC1CCCCN1)c1cc(OCC(F)(F)F)ccc1OCC(F)(F)F (centres undefined)	60 µM (active)	inactive	inactive	inactive	inactive		inactive	inactive		15.2 µM (active) and 9.52 µM (active)						
CC(=O)OCc1ccc2c(c1)OCO2	inactive	inactive	inactive	inactive	inactive	inactive	35.7 µM (active) and 31.7 µM (active)	25.2 µM (active) and 35.6 µM (active)		inactive	20.1 µM (active) and 39.9 µM (active)					
CCCCCC(C)=O	inactive and 61.1 µM (active)	inactive	inactive	inactive	inactive	inactive		inactive	inactive	inactive	inactive					
CC/C=C(\C(=O)N[C@@H]1C(=O)N2C(C(=O)OCOC(=O)C(C)(C)C)=C(COC(N)=O)CS[C@H]12)c1csc(N)n1	inactive	inactive	inactive	inactive	inactive	inactive		12.3 µM (active) and 7.76 µM (active)	27.5 µM (active) and inactive	inactive						
Cc1ccc([N+](=O)[O-])cc1N	inactive	inactive	inactive		inactive	35.5 µM (active) and 39.9 µM (active)	35.5 µM (active) and 44.8 µM (active)			inactive		inactive				
O=C(c1ccccc1)c1ccc(O)c(O)c1O		inactive	69.1 µM (active) and 61.1 µM (active)		61.6 µM (active)	63.8 µM (active)	80.4 µM (active) and 63.3 µM (active)	40.3 µM (active) and 63.3 µM (active)		inactive	inactive					
COc1ccccc1[N+](=O)[O-]	inactive	inactive	inactive		inactive	inactive	inactive and 35.6 µM (active)	inactive		inactive	inactive					
CN1CCCC1=O	inactive	inactive	inactive		inactive	inactive		inactive		inactive	inactive					
O=C1CCCCCCCCCCC1	inactive	inactive	inactive		inactive	inactive		inactive	inactive	inactive	inactive	inactive				
CC(=O)Nc1ccc(CC(=O)O)cc1	inactive	inactive	inactive		inactive	inactive	inactive	inactive	inactive	inactive	inactive				-3.84% (inactive)	inactive
CC(=O)OC(C)(C)C1CC=C(C)CC1 (centres undefined)	inactive	inactive	inactive		inactive	inactive	35.6 µM (active)	39.9 µM (active)		inactive	inactive and 31.7 µM (active)	inactive				
CC(COCC(C)OC(=O)c1ccccc1)OC(=O)c1ccccc1 (centres undefined)	inactive	inactive	inactive		inactive	inactive		6.28 µM (active) and 5.64 µM (active)			inactive	inactive				
CCCOC(=O)NCCCN(C)C	inactive	inactive	inactive		inactive	inactive and 35.6 µM (active)	35.6 µM (active) and inactive	63.3 µM (active) and inactive		inactive	inactive	inactive				
